# Test results published in the OligoGym collection.
# Molecular target: APLNR
# Assay: pooled miR-30 sensor sort-seq; sequence = guide strand
# Settings: shRNA
# Also: reference of the scale not given here.
row,Sequence,sensor-assay potency score (higher = more potent)
1,TTATCTGCTGACACACAGCCCA,-0.574
2,TTGACGAAGATGAGGTAGCTGC,-0.686
3,TGGAGCACTAATTATCTGCTGA,-0.596
4,TGTACTCACACTCAGACTGGTT,-1.04
5,TATCTGCTGACACACAGCCCAC,-1.74
6,AGTCTGTGTACTCACACTCAGA,-2.07
7,TTCACTTTCATAGTCCTCCAAG,-0.567
8,TAGCAATGAAGATATCAGCTGA,0.487
9,TAGCTGGCTGACTTCTCCCCAC,-0.754
10,TATCTAGTCAGTGTCATGGTGC,-0.323
11,TGGATTTCTCGTGCATCTGTTC,-1.45
12,TATAAGTACAACACACACAGAC,0.501
13,TAGCACTGCACCTTAGTGGTGT,0.437
14,TAGCGGTCGAAGCTGAGGCCGG,-1.22
15,AAGTACAACACACACAGACAAG,-1.41
